# Experimental data reported in PubChem BioAssay AID1159580 (chemical genetic matrix, 2015).
# Values joined by “and” are separate entries in the source; they are usually repeats but may differ in a detail not shown here. Equal entries are not always repeated. Hit rate of the full screen: of about 5,500 compounds, about 2,000 (36%) were called active. Another 18% or so got no clear call; they are omitted. The list shows a part of the results. Values without a mark were called inactive. No stated cut-off is given here; in the data, active means normalized growth mostly below about 0.91 (no sharp cut-off); inconclusive means no clear call, values can overlap the other calls; inactive means mostly above about 0.92.
# Test: chemical genetic growth profiling, strain panel (AID 1159580);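 further: tested at 20 µM; growth read once vehicle control cultures reached saturation at 30 °C; 1 = growth at the plate median or of vehicle wells; lower values mean less growth of the strain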
# Conditions: S. cerevisiae deletion strains, growth OD
smiles,measurement,setting,value
CC(C)=CCC1=C(O)c2ccccc2C(=O)C1=O,normalized growth,"locus YAL013W, strain DEP1, hits give low values",0.949
same,normalized growth,"locus YAL021C, strain ccr4, hits give low values",0.748 (active)
same,normalized growth,"locus YAL026C, strain drs2, hits give low values",0.472 (active)
same,normalized growth,"locus YAL030W, strain snc1, hits give low values",0.799 (active)
same,normalized growth,"locus YBL061C, strain skt5, hits give low values",0.774 (active)
same,normalized growth,"locus YBR009C, strain hhf1, hits give low values",0.804 (active)
same,normalized growth,"locus YBR021W, strain FUR4, hits give low values",1.05
same,normalized growth,"locus YBR023C, strain chs3, hits give low values",0.749 (active)
same,normalized growth,"locus YBR171W, strain sec66, hits give low values",0.707 (active)
same,normalized growth,"locus YBR229C, strain ROT2, hits give low values",0.963
same,normalized growth,"locus YBR231C, strain swc5, hits give low values",0.718 (active)
same,normalized growth,"locus YBR279W, strain paf1, hits give low values",0.76 (active)
same,normalized growth,"locus YCL011C, strain gbp2, hits give low values",0.795 (active)
same,normalized growth,"locus YCL016C, strain dcc1, hits give low values",0.762 (active)
same,normalized growth,"locus YCL029C, strain bik1, hits give low values",0.899 (active)
same,normalized growth,"locus YCL069W, strain vba3, hits give low values",0.675 (active)
same,normalized growth,"locus YCR088W, strain abp1, hits give low values",0.799 (active)
same,normalized growth,"locus YDL005C, strain med2, hits give low values",0.759 (active)
same,normalized growth,"locus YDL035C, strain GPR1, hits give low values",0.97
same,normalized growth,"locus YDL040C, strain nat1, hits give low values",0.843 (active)
same,normalized growth,"locus YDL074C, strain BRE1, hits give low values",0.994
same,normalized growth,"locus YDL101C, strain DUN1, hits give low values",0.951
same,normalized growth,"locus YDL134C, strain PPH21, hits give low values",0.958
same,normalized growth,"locus YDL185W, strain tfp1, hits give low values",0.86 (active)
same,normalized growth,"locus YDL192W, strain arf1, hits give low values",0.896 (active)
same,normalized growth,"locus YDR001C, strain nth1, hits give low values",0.816 (active)
same,normalized growth,"locus YDR069C, strain doa4, hits give low values",0.719 (active)
same,normalized growth,"locus YDR101C, strain arx1, hits give low values",0.941
same,normalized growth,"locus YDR137W, strain rgp1, hits give low values",0.328 (active)
same,normalized growth,"locus YDR150W, strain NUM1, hits give low values",0.934
same,normalized growth,"locus YDR159W, strain sac3, hits give low values",0.549 (active)
same,normalized growth,"locus YDR162C, strain NBP2, hits give low values",0.872
same,normalized growth,"locus YDR195W, strain ref2",0.976
same,normalized growth,"locus YDR297W, strain sur2, hits give low values",0.832 (active)
same,normalized growth,"locus YDR318W, strain mcm21, hits give low values",0.902 (active)
same,normalized growth,"locus YDR334W, strain swr1, hits give low values",0.795 (active)
same,normalized growth,"locus YDR335W, strain msn5, hits give low values",0.514 (active)
same,normalized growth,"locus YDR388W, hits give low values",0.928 (active)
same,normalized growth,"locus YDR392W, strain spt3, hits give low values",0.703 (active)
same,normalized growth,"locus YDR502C, strain sam2, hits give low values",0.968
same,normalized growth,"locus YEL003W, strain gim4, hits give low values",0.788 (active)
same,normalized growth,"locus YEL037C, strain rad23, hits give low values",0.825 (active)
same,normalized growth,"locus YEL061C, strain CIN8 (second series), hits give low values",0.799 (active)
same,normalized growth,"locus YEL061C, strain CIN8, hits give low values",0.932
same,normalized growth,"locus YER015W, strain faa2, hits give low values",0.648 (active)
same,normalized growth,"locus YER016W, strain bim1, hits give low values",0.635 (active)
same,normalized growth,"locus YER110C, hits give low values",0.96
same,normalized growth,"locus YER111C, strain swi4, hits give low values",0.564 (active)
same,normalized growth,"locus YER155C, strain BEM2 (second series), hits give low values",0.792 (active)
same,normalized growth,"locus YER155C, strain BEM2, hits give low values",0.962
same,normalized growth,"locus YER167W, strain BCK2, hits give low values",0.956
same,normalized growth,"locus YFR010W, strain ubp6, hits give low values",0.752 (active)
same,normalized growth,"locus YGL078C, strain dbp3, hits give low values",0.914 (active)
same,normalized growth,"locus YGL086W, strain mad1, hits give low values",0.879 (active)
same,normalized growth,"locus YGL167C, strain pmr1, hits give low values",0.0913 (active)
same,normalized growth,"locus YGL173C, strain kem1, hits give low values",0.745 (active)
same,normalized growth,"locus YGL227W, strain vid30, hits give low values",0.767 (active)
same,normalized growth,"locus YGL240W, strain doc1, hits give low values",0.924
same,normalized growth,"locus YGL248W, strain PDE1, hits give low values",0.964
same,normalized growth,"locus YGL253W, strain hxk2, hits give low values",0.592 (active)
same,normalized growth,"locus YGR078C, strain PAC10, hits give low values",0.986
same,normalized growth,"locus YGR135W, strain pre9, hits give low values",0.953
same,normalized growth,"locus YGR229C, strain SMI1, hits give low values",0.992
same,normalized growth,"locus YGR252W, strain gcn5, hits give low values",1
same,normalized growth,"locus YHR013C, strain ard1, hits give low values",0.904
same,normalized growth,"locus YHR027C, strain rpn1, hits give low values",0.537 (active)
same,normalized growth,"locus YHR030C, strain SLT2, hits give low values",0.936 and 0.964
same,normalized growth,"locus YHR079C, strain IRE1 (second series), hits give low values",0.941
same,normalized growth,"locus YHR079C, strain IRE1, hits give low values",0.961
same,normalized growth,"locus YHR094C, strain hxt1, hits give low values",0.96
same,normalized growth,"locus YHR129C, strain ARP1, hits give low values",0.952
same,normalized growth,"locus YHR142W, strain chs7, hits give low values",0.421 (active)
same,normalized growth,"locus YHR200W, strain rpn10, hits give low values",0.932
same,normalized growth,"locus YIL066C, strain RNR3, hits give low values",0.965
same,normalized growth,"locus YIL073C, strain SPO22, hits give low values",0.824
same,normalized growth,"locus YIL125W, strain kgd1, hits give low values",0.93 (active)
same,normalized growth,"locus YIR030C, strain dcg1, hits give low values",0.945
same,normalized growth,"locus YJL092W, strain hpr5, hits give low values",0.793 (active)
same,normalized growth,"locus YJL095W, strain BCK1 (second series), hits give low values",0.675 (active)
same,normalized growth,"locus YJL095W, strain BCK1, hits give low values",0.944 and 0.936
same,normalized growth,"locus YJL115W, strain asf1, hits give low values",0.861 (active)
same,normalized growth,"locus YJL129C, strain trk1, hits give low values",0.554 (active)
same,normalized growth,"locus YJL134W, strain LCB3, hits give low values",0.95
same,normalized growth,"locus YJL154C, strain vps35, hits give low values",0.815 (active)
same,normalized growth,"locus YJL164C, strain tpk1, hits give low values",0.775 (active)
same,normalized growth,"locus YJL166W, strain qcr8, hits give low values",0.714 (active)
same,normalized growth,"locus YJL168C, strain set2, hits give low values",0.95
same,normalized growth,"locus YJL187C, strain SWE1 (second series), hits give low values",0.957
same,normalized growth,"locus YJL187C, strain SWE1, hits give low values",0.789 (active)
same,normalized growth,"locus YJR043C, strain POL32, hits give low values",1.04
same,normalized growth,"locus YJR066W, strain TOR1, hits give low values",0.875
